From PubChem BioAssay (Tox21)
Inconclusive results are not listed. A call without a number means that no potency is given here. Calls of active or inactive are those of the source. Unless noted, calls come from the whole dose curve; as a rule, active = well fitted activation curve with a large enough effect in the repeat runs; inconclusive = weak or mixed curves; inactive = no such curve, though single readings can be large or run the other way.
Note: nearly all actives have a fitted effect of over 15% in size.

Experiment: qHTS assay for small molecule agonists of the p53 signaling pathway (AID 651631; calls by dose curve; note: potency is the fitted concentration of half-maximal effect)
Conditions: HCT-116 p53RE-bla reporter, beta-lactamase FRET ratio, 16 h; series mostly up to 73.3 µM
Summary of the method: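 p53RE-bla HCT-116 cells; compounds 16 h, 37 °C; LiveBLAzer B/G FRET substrate 2 h RT; fluorescence intensity read-out, qHTS format.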
For `C=CC(=C)CCC=C(C)C`, the Potency was “inactive”. With `Cn1cnc2ncnc(N)c21` the Potency was “inactive”. With `Cc1cccc(Br)c1` the Potency was “inactive”. In the case of `CCCCCCCCCC(=O)N(C)C`, the Potency is reported as “inactive”. For `[O]=[Zr]`, the Potency was “inactive”. For `CC(COC(=O)c1ccccc1)OC(=O)c1ccccc1` (configuration not stated), the Potency was “inactive”. With `CCOC(=O)COc1ccc(C)cc1` the Potency was “inactive”. With `Oc1c(Br)cc(Br)c2cccnc12` the Potency was 5.96 µM (active). With `CCCCOC(=O)C(C)CC` (configuration not stated) the Potency was “inactive”. With `CC1CCCNC1` (configuration not stated) the Potency was “inactive”. In the case of `CCC(=O)OCCc1ccccc1`, the Potency is reported as “inactive”. In the case of `O=C(c1ccccc1)c1cc(Cl)ccc1O`, the Potency is reported as “inactive”. For `CC1(C)C(=O)N(Br)C(=O)N1Br`, the Potency was “inactive”. For `O=C(Nc1ccc(Cl)c(Cl)c1)c1cc(Cl)cc(Cl)c1O`, the Potency was 3.06 µM (active). With `C/C=C/C(=O)Oc1c(CCCCCC(C)C)cc([N+](=O)[O-])cc1[N+](=O)[O-]` the Potency was 0.864 µM (active). In the case of `C(=C/c1ccccc1)/c1ccccc1`, the Potency is reported as “inactive”. In the case of `CCc1cccc(C)c1`, the Potency is reported as “inactive”. With `NC(=O)c1ccccc1N` the Potency was “inactive”. In the case of `CCCCCCCC/C=C\CCCCCCCC(=O)OCCOC(=O)CCCCCCC/C=C\CCCCCCCC`, the Potency is reported as “inactive”. For `CC1=C(/C=C/C(C)=C/C=C/C(C)=C/C(=O)Nc2ccc(O)cc2)C(C)(C)CCC1`, the Potency was 29.8 µM (active). With `CCC(C)(C)c1cc(O)c(C(C)(C)CC)cc1O` the Potency was 54.5 µM (active). With `Cc1cn[nH]c1` the Potency was “inactive”. With `O=C(Nc1ccc(Cl)cc1)Nc1ccc(Cl)c(C(F)(F)F)c1` the Potency was 16.8 µM (active). For `Cc1c(C(=O)O)cccc1[N+](=O)[O-]`, the Potency was “inactive”. With `CC(=O)Oc1ccc(C2(c3ccc(OC(C)=O)cc3)Oc3ccccc3NC2=O)cc1` the Potency was 2.37 µM (active). With `CCCCCCCCCCCCCCNCCO` the Potency was “inactive”. In the case of `CCNc1nc(NC(C)CC)nc(OC)n1` (configuration not stated), the Potency is reported as “inactive”. For `ClC/C=C\CCl`, the Potency was “inactive”. In the case of `COC(=O)CC#N`, the Potency is reported as “inactive”. With `O=C(O)c1cccc(Cl)n1` the Potency was “inactive”. For `C=CC(C)(CCC=C(C)C)OC(=O)/C=C/c1ccccc1` (configuration not stated), the Potency was “inactive”. In the case of `COC(=O)NCCC[Si](OC)(OC)OC`, the Potency is reported as “inactive”. In the case of `O=C(O)CC(=O)O`, the Potency is reported as “inactive”. For `C1CC(COCC2CO2)CCC1COCC1CO1` (configuration not stated), the Potency was “inactive”. For `CC(C)=C1CC[C@@H](C)CC1=O`, the Potency was “inactive”. With `CCCCCCCCCCCCCCCC` the Potency was “inactive”.

Experiment: qHTS assay for small molecules that induce genotoxicity in human embryonic kidney cells expressing luciferase-tagged ATAD5 (AID 651632)
Conditions: HEK293T ATAD5-luciferase induction, 16 h; series mostly up to 83.3 µM
Summary of the method: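 ATAD5-luc HEK293T, 2,000 cells/well; cpd or DMSO pin-transferred; 16 hr, 37C/5% CO2; Amplite 30 min RT; luminescence.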
With `C=CC(=C)CCC=C(C)C` the Potency was “inactive”. With `Cn1cnc2ncnc(N)c21` the Potency was “inactive”. With `Cc1cccc(Br)c1` the Potency was “inactive”. With `CCCCCCCCCC(=O)N(C)C` the Potency was “inactive”. For `[O]=[Zr]`, the Potency was “inactive”. With `CC(COC(=O)c1ccccc1)OC(=O)c1ccccc1` (configuration not stated) the Potency was “inactive”. In the case of `CCOC(=O)COc1ccc(C)cc1`, the Potency is reported as “inactive”. In the case of `Oc1c(Br)cc(Br)c2cccnc12`, the Potency is reported as “inactive”. For `CCCCOC(=O)C(C)CC` (configuration not stated), the Potency was “inactive”. With `CC1CCCNC1` (configuration not stated) the Potency was “inactive”. For `CCC(=O)OCCc1ccccc1`, the Potency was “inactive”. In the case of `O=C(c1ccccc1)c1cc(Cl)ccc1O`, the Potency is reported as “inactive”. For `CC1(C)C(=O)N(Br)C(=O)N1Br`, the Potency was “inactive”. With `O=C(Nc1ccc(Cl)c(Cl)c1)c1cc(Cl)cc(Cl)c1O` the Potency was “inactive”. In the case of `C/C=C/C(=O)Oc1c(CCCCCC(C)C)cc([N+](=O)[O-])cc1[N+](=O)[O-]`, the Potency is reported as “inactive”. With `C(=C/c1ccccc1)/c1ccccc1` the Potency was “inactive”. With `CCc1cccc(C)c1` the Potency was “inactive”. For `NC(=O)c1ccccc1N`, the Potency was “inactive”. With `CCCCCCCC/C=C\CCCCCCCC(=O)OCCOC(=O)CCCCCCC/C=C\CCCCCCCC` the Potency was “inactive”. For `CC1=C(/C=C/C(C)=C/C=C/C(C)=C/C(=O)Nc2ccc(O)cc2)C(C)(C)CCC1`, the Potency was “inactive”. With `CCC(C)(C)c1cc(O)c(C(C)(C)CC)cc1O` the Potency was “inactive”. With `Cc1cn[nH]c1` the Potency was “inactive”. For `O=C(Nc1ccc(Cl)cc1)Nc1ccc(Cl)c(C(F)(F)F)c1`, the Potency was “inactive”. For `Cc1c(C(=O)O)cccc1[N+](=O)[O-]`, the Potency was “inactive”. For `CC(=O)Oc1ccc(C2(c3ccc(OC(C)=O)cc3)Oc3ccccc3NC2=O)cc1`, the Potency was “inactive”. With `CCCCCCCCCCCCCCNCCO` the Potency was “inactive”. For `CCNc1nc(NC(C)CC)nc(OC)n1` (configuration not stated), the Potency was “inactive”. In the case of `ClC/C=C\CCl`, the Potency is reported as “inactive”. For `COC(=O)CC#N`, the Potency was “inactive”. With `O=C(O)c1cccc(Cl)n1` the Potency was “inactive”. With `C=CC(C)(CCC=C(C)C)OC(=O)/C=C/c1ccccc1` (configuration not stated) the Potency was “inactive”. In the case of `COC(=O)NCCC[Si](OC)(OC)OC`, the Potency is reported as “inactive”. For `O=C(O)CC(=O)O`, the Potency was “inactive”. For `C1CC(COCC2CO2)CCC1COCC1CO1` (configuration not stated), the Potency was “inactive”. With `CC(C)=C1CC[C@@H](C)CC1=O` the Potency was “inactive”. With `CCCCCCCCCCCCCCCC` the Potency was “inactive”.
